In PubChem BioAssay AID1259249 (Broad Institute, 2017):
“And” between values parts separate entries of the source, which are not always exact repeats. Equal entries are not always repeated. Screen size: about 86,000 compounds; about 220 (0.26%) were called active.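 Rule for the calls: active = mean growth activity at or below -80% and every replicate also at or below -80%; inconclusive = mean at or below -80% but some replicate above -80%; inactive = mean growth activity above -80%.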 The full list was thinned out, with actives kept by preference.

Assay: C. difficile growth inhibitors, primary screen, HTS (AID 1259249);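 note: 0% = DMSO wells and -100% = levofloxacin 16 µg/mL wells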
Details: Clostridium difficile clinical isolate growth, OD600, 24 h; active compounds read low; screened at 16 µg/mL (by protocol)

Growth activity, negative = inhibition, inactive:
CCCNC(=O)N1CCC2(CC1)CN(C(=O)CN1CCOCC1)[C@H](CO)c1[nH]c3cc(OC)ccc3c12 5.44%
COc1ccccc1S(=O)(=O)N1C[C@@H]2N[C@H](C1)C2c1ccc(-c2cccc(C)c2)cc1 (some centres not stated) 66.4% and 49%
CCS(=O)(=O)N1CC2(CN(Cc3ccccc3)[C@@H](CO)c3c2c2ccc(OC)cc2n3C)C1 10.4%
O=C(C[C@@H]1CC[C@H](NS(=O)(=O)c2ccc(F)cc2)[C@@H](CO)O1)NCc1ccccc1F -8.59%
CCCC(=O)Nc1ccc2c(c1)OC[C@H](C)N(Cc1ccc(F)cc1)C[C@H](C)[C@H](OC)CN(C)C2=O -2.55%
CC(C)C#Cc1ccc2c(c1)O[C@@H](CN(C)C(=O)Nc1ccccc1)[C@H](C)CN([C@H](C)CO)S2(=O)=O 3.59%
COc1ccc2c3c([nH]c2c1)[C@@H](CO)NCC31CN(S(=O)(=O)c2cccs2)C1 -6.75%
COc1cccc(NC(=O)C[C@@H]2CC[C@H]3[C@@H](COc4ccc(NC(=O)C5CCC5)cc4C(=O)N3C)O2)c1 -1.63%
CN(C)CC(=O)N1[C@H](C(=O)NC2CCC2)[C@@H](CO)[C@@H]2Cn3c(ccc(-c4ccc(F)cc4)c3=O)[C@@H]21 -0.849%
O=C(Cc1cccnc1)N1CC(=O)N2[C@@H](CO)[C@@H](c3ccc(C#CC4CCCC4)cc3)[C@@H]2C1 -15.5%
CNC(=O)C[C@H]1CC[C@H]2[C@H](COc3ccc(NC(=O)Nc4ccc(F)cc4)cc3C(=O)N2C)O1 -3.32%
N#C[C@@H]1[C@H](c2ccc(C#CC3CCCCC3)cc2)[C@@H](CO)N1S(=O)(=O)c1ccccc1 -14.1%
O=C(NC1CCCC1)N1CC(=O)N2[C@H](C1)[C@H](c1ccc(/C=C/c3ccccc3)cc1)[C@@H]2CO -1.1%
CC(=O)Nc1ccc2c(c1)C(=O)N(C)[C@@H]1CC[C@H](CC(=O)NCc3ccccc3)O[C@H]1CO2 6.07%
COc1ccc(C#Cc2ccc([C@@H]3[C@H](CO)N4C(=O)CN(C(C)=O)C[C@@H]34)cc2)cc1 -6.73%
C[C@@H]1CN([C@@H](C)CO)S(=O)(=O)c2ccc(/C=C/c3ccccc3)cc2O[C@H]1CN(C)C(=O)Nc1cc(F)ccc1F 4.39%
CN1c2ccc(-c3ccccc3F)cc2[C@H]2[C@H](CCN2C(=O)Nc2cc(F)ccc2F)[C@H]1CO 38.2%
COc1ccc(CN(C)C[C@H]2OCc3cn(nn3)CCCC(=O)N([C@@H](C)CO)C[C@@H]2C)cc1 -0.425%
C[C@H]1CN([C@@H](C)CO)C(=O)c2cc(C#CC3CCCC3)cnc2O[C@@H]1CN(C)C(=O)Cc1ccccn1 -9.22%
C[C@@H]1CN([C@@H](C)CO)C(=O)c2cc(-c3cccnc3)cnc2O[C@@H]1CN(C)C(=O)C1CC1 4.12%
CC(=O)N1CC[C@@H]2[C@H](CO)Nc3ccc(C#Cc4ccccc4F)cc3[C@@H]21 -13.8%
C[C@@H]1CN([C@@H](C)CO)C(=O)c2cc(NC(=O)Nc3ccc4c(c3)OCO4)ccc2O[C@@H](C)CCCCO[C@H]1CN(C)C(=O)Nc1ccc(C(F)(F)F)cc1 3.76%
CCCNC(=O)N1CC2(C1)[C@@H](c1ccccc1)[C@@H](CO)N2C(=O)CC1CC1 -0.374%
C[C@H](NC(=O)[C@@H]1[C@@H](CO)[C@@H]2Cn3c(ccc(-c4cccc(F)c4)c3=O)[C@@H]2N1C)c1ccccc1 -2.53%
COc1ccc2c3c(n(C)c2c1)[C@@H](CO)N(C(=O)Nc1ccccc1F)CC31CCN(C(=O)c2ccccc2F)CC1 -1.72%
C/C=C/c1ccc([C@@H]2[C@H](CO)N(CCC(F)(F)F)C23CN(C(=O)CC)C3)cc1 8.71%
COc1ccc(-c2ccc3c(c2)[C@@H]2[C@@H](CCN2C(=O)NC2CCCC2)[C@@H](CO)N3C)cc1 -8.11%
O=C(C[C@H]1C[C@@H]2c3cc(NC(=O)C4CCOCC4)ccc3O[C@@H]2[C@H](CO)O1)NCC1CC1 -3.84%
COc1ccc2c3c(n(C)c2c1)[C@H](CO)N(S(=O)(=O)c1ccc(C)cc1)CC31CCN(C(=O)c2ccccn2)CC1 3.65%
O=C(C[C@H]1CC[C@H]2[C@@H](COC[C@H](O)CN2C(=O)Nc2ccc(Cl)cc2)O1)NCC1CC1 7.11%
COCC#Cc1ccc([C@@H]2[C@H](CO)N3C(=O)CN(C(=O)C4CCC4)C[C@@H]23)cc1 -5.13%
COc1cccc(NC(=O)N[C@H]2C=C[C@H](CC(=O)NCc3ccccn3)O[C@@H]2CO)c1 6.26%
O=C(O)C[C@@H]1CC[C@H](NC(=O)CCN2CCCCC2)[C@H](CO)O1 -9.12%
COc1ccc2c3c([nH]c2c1)[C@@H](CO)N(C(=O)c1ccccc1)CC31CCN(Cc2cccnc2)CC1 3.57%
CC(=O)N1[C@H](CNC(=O)CN(C)C)[C@H](c2ccc(C3=CCCC3)cc2)[C@@H]1CO -3.19%
CCN1[C@@H]2c3cccc(=O)n3C[C@H]1[C@H](CO)[C@H]2C(=O)NC1Cc2ccccc2C1 -3.73%
CC(C)NC(=O)N(C)C[C@H]1Oc2ncc(-c3cccc(C#N)c3)cc2C(=O)N([C@@H](C)CO)C[C@H]1C 5.25%
COc1ccc2c3c(n(C)c2c1)[C@H](CO)N(CC1CC1)CC31CCN(C(=O)c2ccccc2)CC1 22.3%
CCCNC(=O)N1CC2(C1)[C@H](c1ccccc1)[C@@H](CO)N2Cc1cccc(Cl)c1 17%
COCCNC(=O)C[C@H]1CC[C@@H]2[C@@H](COc3ccc(NC(=O)C4CCOCC4)cc3C(=O)N2C)O1 -4.68%
O=C(NCC[C@H]1CC[C@H](NS(=O)(=O)c2cccc(F)c2)[C@H](CO)O1)C1CCCCC1 -5.15%
C[C@@H]1CCCCO[C@@H](CN(C)C(=O)Nc2ccc3c(c2)OCO3)[C@H](C)CN([C@H](C)CO)C(=O)c2cc(NC(=O)CCCN(C)C)ccc2O1 5.23%
O=C(C1CCOCC1)N1CC(=O)N2[C@H](CO)[C@H](c3ccc(C#Cc4cccc(F)c4)cc3)[C@H]2C1 -20.7%
CO[C@@H]1CN(C)C(=O)c2cc(NC(=O)C3CC3)ccc2OC[C@@H](C)N(C(=O)c2ccccc2F)C[C@@H]1C -0.472%
O=C(O)CCCCCCC(=O)NOCc1ccccc1 -0.197%
COc1cccc(NC(=O)N(C)C[C@@H]2Oc3ncc(Br)cc3C(=O)N([C@@H](C)CO)C[C@H]2C)c1 4.14%
CN1C(=O)c2cc(NC(=O)C3CC3)ccc2OC[C@H]2O[C@H](CC(=O)O)CC[C@H]21 3.37%
COCC(=O)N1CC2(C1)[C@@H](c1ccc(-c3cccc(F)c3)cc1)[C@@H](CO)N2C(=O)COC -0.178%
CCCNC(=O)N1C[C@H](C)[C@@H](OC)CN(C)C(=O)c2ccc(NS(=O)(=O)CC(F)(F)F)cc2OC[C@@H]1C -2.19%
C[C@H](O)C#Cc1ccc2c(c1)O[C@@H](CN(C)C(=O)C1CCCCC1)[C@H](C)CN([C@@H](C)CO)S2(=O)=O -2.82%
CCO[C@H]1OC(C(=O)N2CCCCCCC2)=C[C@@H](c2ccc(C(F)(F)F)cc2)[C@@H]1CCCO 9.8%
O=C(C[C@@H]1C=C[C@@H](NS(=O)(=O)c2ccccc2)[C@H](CO)O1)N1CCN(c2ccccc2)CC1 0.541%
COc1ccc(C#Cc2cccc(-c3nc(C(=O)O)cc4c3[C@@H](CCO)N(S(=O)C(C)(C)C)C4)c2)cc1OC (some centres not stated) -2.07%
C[C@@H]1CCCCO[C@H](CN(C)CC2CCCCC2)[C@H](C)CN([C@H](C)CO)C(=O)c2cc(NS(=O)(=O)c3ccc(F)cc3)ccc2O1 11.3%
C/C=C/c1ccc([C@@H]2[C@H](CO)N(C(=O)c3cnccn3)C23CN(C(C)=O)C3)cc1 2.93%
CN(C)CC#Cc1ccc([C@H]2[C@H]3CN(C(=O)c4cccc(F)c4)CC(=O)N3[C@H]2CO)cc1 2.12%
CCCC(=O)N1CC2(CN(C(=O)NC(C)C)C2)c2c([nH]c3cc(OC)ccc23)[C@@H]1CO -10.9%
COc1cccc(NC(=O)N2C[C@@H](O)COC[C@@H]3O[C@@H](CC(=O)NC4CCC4)CC[C@H]32)c1 5.76%
C[C@@H]1CCCCO[C@H](CN(C)C(=O)NC2CCCCC2)[C@H](C)CN([C@H](C)CO)C(=O)c2cc(NC(=O)c3ccncc3)ccc2O1 -3.74%
CCCN1[C@H](C(=O)N[C@H](C)c2ccccc2)[C@@H](CO)[C@@H]2Cn3c(ccc(-c4cccc(F)c4)c3=O)[C@@H]21 14.4%
Cc1ccccc1S(=O)(=O)N1C[C@@H]2N[C@H](C1)C2c1ccc(-c2cccc(C(=O)N(C)C)c2)cc1 (some centres not stated) 4.24%
CO[C@H]1CN(C)C(=O)c2ccc(NS(=O)(=O)c3ccccc3)cc2OC[C@H](C)N(Cc2nccs2)C[C@@H]1C 1.37%
